Measurements taken from PubChem BioAssay (Tox21).
Inconclusive results are not listed. A number with no mark means an inactive call. Calls follow the shape of the dose curve; as a rule, active = well fitted curve in the direction sought with a large enough effect in the signal ratio in the repeat runs (not every such curve was filed as active); inconclusive = weak or mixed curves, or a change in a side signal; inactive = no such curve, though single readings can be large or run the other way; the % refers to the signal ratio.

test: qHTS assay to identify small molecule agonists of the NFkB signaling pathway (AID 1159509); settings: NFkB-bla ME-180 cells, beta-lactamase FRET ratio, 5 h; series mostly up to 61 µM; activation: at the top concentration
From the text: National Center for Advancing Translational Sciences [NCATS]
NIH Chemical Genomics Center [NCGC]
U.S. Environmental Protection Agency [EPA]
National Institutes of Environmental Health Sciences [NIEHS]
National Toxicology Program [NTP]
U.S. Food and Drug Administration [FDA]
Transcription factors and their stimulated target gene expression play pivotal roles across many cellular processes including responses to environmental stimuli. Proper regulation of associated pathways is critical to maintain cell health and function. Constitutive activation of transcription factor pathways has been implicated in tumors as it may block cellular functions such as apoptosis and lead to invasion and metastasis. One important transcription factor that stimulates gene expression in response to cytokines, UV radiation, and other stimuli is nuclear factor-kappa B (NFkB). To measure activation of the NFkB pathway, the CellSensor NFkB-bla ME-180 cell line (Life Technologies, Carlsbad, CA) that stably expresses beta-lactamase reporter gene under the regulation of a NF-kB response element was used. This assay allows measurement of the NFkB pathway activity induced by compounds in a ME-180 cell line. This system quantitates NF-kB activity using a FRET-based assay system where beta-lactamase expression disrupts FRET, allowing for fluorescent measurement of activity. This cell line has been used to screen the Tox21 10K compound library and to identify compounds that induce the NFkB pathway activity.
Tox21 Assay Protocol Summary:
NFkB-bla ME-180 cells were dispensed at 2,000 cells/6 uL of assay medium per well into black wall/clear-bottom 1536-well plates using a Multidrop Combi (ThermoFisher Scientific, Waltham, MA) dispenser. After the assay plates were incubated at 37 C and 5% CO2 for an overnight, 23 nL of compounds dissolved in DMSO, positive controls or DMSO only was transferred to the assay plate by a Pintool station (Kalypsys, San Diego, CA). The assay plates were incubated at 37 C and 5% CO2 for 5 hr. One uL of LiveBLAzer B/G FRET substrate (Life Technologies) was added using a Flying Reagent Dispenser (Aurora Discovery, San Diego, CA) and the plates were incubated at room temperature for 1.5 hr. Fluorescence intensity (405 nm excitation, 460 nm and 530 nm emissions) was measured using an Envision plate reader (PerkinElmer, Shelton, CT).
% is scaled to controls: 0 for no effect and ±100 for the full control effect.

Compound | activation
CC(C)C(=O)OCC(C)(C)C(O)C(C)C (stereo not given) | 0.839% [at 78.8 µM]
CC1=CC(=O)CC(C)(C)C1=O | 0.549% [at 78.8 µM]
CCNCCO | -0.285%
COC(=O)c1ccc(OC)cc1 | -0.0442%
C1CSCCS1 | -0.559%
NC/C=C/C(=O)O | -0.326%
C/C(=N\O)[C@@H](C)NCC(C)(C)CN[C@H](C)/C(C)=N/O | -0.644%
CN1CCN(C2=Nc3ccccc3Oc3ccc(Cl)cc32)CC1 | 3.61%
CN1[C@@H]2CC[C@H]1CC(OC(=O)c1c[nH]c3ccccc13)C2 (stereo not given in full) | 0.19%
C=CC(C)(O)CC/C=C(\C)CCC=C(C)C (stereo not given) | 2.38%
COc1ccccc1N1CCN(CCCNc2cc(=O)n(C)c(=O)n2C)CC1 | -0.115%
CCOC(=O)C1CC(=O)C(=C(O)C2CC2)C(=O)C1 (stereo not given) | -0.122%
CC(C)CCCCCCc1ccc(OCCOCCO)cc1 | 0.491% [at 78.8 µM]
CC(=O)N[C@@H](CC(C)C)C(=O)O | -0.197%
O=C(C(Cl)Cl)N1CCOC12CCCCC2 | -0.0928%
Cc1cn([C@@H]2O[C@H](CO)[C@@H](O)[C@@H]2F)c(=O)[nH]c1=O | 0.055%
CCc1cc(Cl)c(OC)c(C(=O)NC[C@@H]2CCCN2CC)c1O | 0.0801%
CCOc1ccc(NS(=O)(=O)c2ccc(N)cc2)nn1 | -0.372%
CCCCCCCCCCCCOCCOS(=O)(=O)O | 2.21%
O=c1oc2c(O)c(O)cc3c(=O)oc4c(O)c(O)cc1c4c23 | 1.19% [at 28.5 µM]

Compound | activation
O=C1CCCCC1C1CCCCC1 (stereo not given) | 0.0066%
CCOc1ccc(NC(N)=O)cc1 | 0.05%
N#Cc1ccc(C(c2ccc(C#N)cc2)n2cncn2)cc1 | -0.352%
O=C(O)CN(CCN(CC(=O)O)CC(=O)O)CCN(CC(=O)O)CC(=O)O | 0.621% [at 28.5 µM]
CCN(CC)C(=O)N(CC)CC | 0.0094%
Cc1ccc(C=O)s1 | 0.161%
COc1nc(C)nc(NC(=O)NS(=O)(=O)c2ccccc2OCCCl)n1 | -0.131%
CCOC(=O)NCCC[Si](OCC)(OCC)OCC | -0.234%
CCC(=O)c1ccc2c(c1)N(CCCN(C)C)c1ccccc1S2 | 1.03%
CC(C)(C)c1cccc(O)c1 | -0.535%
C[C@@H]1CN(c2c(F)c(N)c3c(=O)c(C(=O)O)cn(C4CC4)c3c2F)C[C@H](C)N1 | 0.101% [at 28.5 µM]
NC1=NCC2c3ccccc3Cc3ccccc3N12 (stereo not given) | 0.181%
O=C1CCN(c2ccccc2)N1 | -0.13% [at 78.8 µM]
CCc1nnc(NS(=O)(=O)c2ccc(N)cc2)s1 | -0.147%
O=C1CCCc2ccccc21 | -0.409% [at 78.8 µM]
Cc1ccc([N+](=O)[O-])c(N)c1 | -0.72%
Cc1nc(N)nc(N)c1-c1ccc(Cl)c(Cl)c1 | 1.84%
CN(C)Cc1ccccc1 | 0.167% [at 78.8 µM]
CN1CCC[C@@H]1Cc1c[nH]c2ccc(CCS(=O)(=O)c3ccccc3)cc12 | 0.818%
CCOC(=O)c1cc(=O)c2c(OCC(COc3cccc4oc(C(=O)OCC)cc(=O)c34)OC(=O)[C@@H](N)CCCCN)cccc2o1 | 0.26%
